In the library only some 4.6% were active in any assay of this set; here they are far more common.
KKLEB cytotox: counter-screen for CF NF-kB inhibitors: cytotoxicity; KKLEB CF airway cells viability, ATPlite luminescence, overnight; active compounds read low; cells stimulated with P. aeruginosa culture filtrate; activity change (cytotoxicity), % at 5 µM; 360,000 tested, 0.36% active; AID 602141;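 active means corrected activity change at or below -50% at 5 µM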
ABHD5 PLIN5 PPI: ABHD5-PLIN5 protein interaction inhibition; Split G. princeps luciferase complementation, luminescence, 4 h; inhibition, % at 4 µM; 360,000 tested, 0.78% active; AID 602281;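 active means inhibition above the mean inhibition across every tested compound plus 3 SD, cut at about 22% in these data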
Target sequence (Q00G26 whole entry, looked up): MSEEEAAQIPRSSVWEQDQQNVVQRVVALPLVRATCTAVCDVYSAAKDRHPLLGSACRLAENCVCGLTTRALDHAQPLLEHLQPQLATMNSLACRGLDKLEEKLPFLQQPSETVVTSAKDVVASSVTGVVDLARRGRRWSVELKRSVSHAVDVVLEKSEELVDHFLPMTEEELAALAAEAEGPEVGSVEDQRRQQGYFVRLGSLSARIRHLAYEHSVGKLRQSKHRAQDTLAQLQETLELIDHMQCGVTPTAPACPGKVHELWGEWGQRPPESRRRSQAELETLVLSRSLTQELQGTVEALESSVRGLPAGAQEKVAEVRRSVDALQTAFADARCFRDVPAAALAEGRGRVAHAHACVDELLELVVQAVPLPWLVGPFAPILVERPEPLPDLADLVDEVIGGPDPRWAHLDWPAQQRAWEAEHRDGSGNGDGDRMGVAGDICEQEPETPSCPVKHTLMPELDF
Target sequence (Q8WTS1 whole entry, looked up): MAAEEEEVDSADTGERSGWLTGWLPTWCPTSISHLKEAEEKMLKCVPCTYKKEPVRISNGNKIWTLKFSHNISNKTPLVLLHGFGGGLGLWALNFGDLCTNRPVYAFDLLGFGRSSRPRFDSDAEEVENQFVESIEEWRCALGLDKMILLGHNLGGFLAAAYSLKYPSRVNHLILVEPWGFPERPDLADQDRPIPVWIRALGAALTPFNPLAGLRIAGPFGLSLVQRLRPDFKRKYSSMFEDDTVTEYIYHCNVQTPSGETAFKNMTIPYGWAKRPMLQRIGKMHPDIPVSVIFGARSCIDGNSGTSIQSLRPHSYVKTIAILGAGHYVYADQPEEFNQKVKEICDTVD
Peg3 promoter: reduces Peg3 promoter-driven luciferase expression in HeLa; HeLa PEG-Prom luciferase reporter, luminescence, overnight; inhibition, % at 20 µM; 360,000 tested, 1.7% active;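 active means inhibition of at least 50% at 20 µM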
Mdm2 MdmX PPI: human Mdm2/MdmX binding inhibition. inhibition, % at 8 µM. O15151+Q00987. AID 485346. SaOS-2 split-luciferase Mdm2/MdmX complementation, luminescence. 330,000 tested, 3% active;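 active means inhibition of at least 50% at 8 µM in the primary screen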
CF NFkB block: cystic fibrosis NF-kB activation inhibition; KKLEB NF-kB-GFP reporter, PAF-induced, GFP fluorescence overnight; inhibition, % at 5 µM; 360,000 tested, 0.86% active;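 active means at least 50% inhibition at 5 µM, scaled per plate between neutral and stimulator controls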;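 further: PAF is a Pseudomonas aeruginosa culture filtrate used as stimulus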
HIF-2a block: blocks HIF-2a reporter activity; 360,000 tested, 0.72% active; inhibition, % at 18.8 µM; 786-0 RCC cells HIF-2a reporter, luciferase luminescence, overnight;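 active means inhibition of the luminescence signal of 40% or more relative to plate controls, in a single-dose primary screen at 18.75 µM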
Each line names hits and unclear results; the compound was inactive in the other large screens.

COc1ccc(CNC(=O)Nc2nc(C(N)CCc3ccccc3)cs2)cc1 (stereo not drawn)	Peg3 promoter 88.0 (no result: Mdm2 MdmX PPI)
O=C(NNC1=C(C(=O)C(F)(F)F)CCC1)c1ccc(Br)cc1	none
O=C(Cc1ccc(Br)cc1)N1CCOCC1	none
Fc1ccc(N2Cc3ccsc3C=N2)cc1	none
CC(NC(=O)Cc1ccc(Br)cc1)c1ccccc1 (stereo not drawn)	none
COc1ccc(/C=C2/SC(=O)N(CCC(=O)Nc3ccccc3C(=O)O)C2=S)cc1	HIF-2a block 57
COc1cc(C(=O)Nc2ccccn2)cc(OC)c1OC	none
CCCC(=O)O[C@]1(C(=O)CO)CC[C@H]2[C@@H]3CCC4=CC(=O)CC[C@]4(C)[C@H]3[C@@H](O)C[C@@]21C	CF NFkB block 95
CN1CCN(NC(=O)CN2C(=O)/C(=C/c3ccccc3Cl)SC2=S)CC1	none
Cc1ccc(NC2CCCN(C(=O)c3cccc(-c4ncc[nH]4)c3)C2)cc1C (stereo not drawn)	none
CCOc1ccc2nc(S(=O)(=O)NC(=O)C3(C)CCN3C(=O)CCc3cccs3)sc2c1 (stereo not drawn)	none (no result: Mdm2 MdmX PPI)
CCc1ccc(-c2nc(CN3CCC(C(=O)N4CCN(c5ccccn5)CC4)CC3)c(C)o2)cc1	none
O=C(Oc1ccc(NC2=C(Cl)C(=O)c3ccccc3C2=O)cc1)c1ccc([N+](=O)[O-])cc1	Peg3 promoter 99.1 (no result: Mdm2 MdmX PPI)
O=[N+]([O-])c1ccc(-c2nc(Cl)c3c(n2)CCCC3)o1	none (no result: Mdm2 MdmX PPI)
C=CCn1c(SCC(=O)NCCCC)nc2scc(-c3ccco3)c2c1=O	ABHD5 PLIN5 PPI 40
COc1ccc2cc(CN(Cc3ccco3)C(c3nnnn3C3CCCCC3)C(C)C)c(=O)[nH]c2c1 (stereo not drawn)	ABHD5 PLIN5 PPI 22
Cc1ccc(CN2CCSc3ccc(C(=O)NC4CCN(Cc5ccccc5)CC4)cc32)cc1	none
O=C(O)CCc1ccc(-c2cccs2)o1	ABHD5 PLIN5 PPI 70.0
COc1ccc(CNC(=O)Nc2nc(C(N)Cc3ccc(Cl)cc3)cs2)cc1 (stereo not drawn)	Peg3 promoter 95.6 (no result: Mdm2 MdmX PPI)
CCCCCC[n+]1ccccc1/C=C/c1ccc(N(C)C)cc1	none (no result: Mdm2 MdmX PPI)
Cc1nc(Nc2ccc(F)cc2)nc(Nc2ccc(F)cc2)c1[N+](=O)[O-]	none
COc1ccccc1-c1cccc([C@@H]2C[C@H]3[C@H](CON3C)CN2S(=O)(=O)c2ccccc2C)c1	none (no result: Mdm2 MdmX PPI)
CC(=O)C1CCC2C3CC=C4CC(SC(=N)N)CCC4(C)C3CCC12C (stereo not drawn)	Peg3 promoter 97 (no result: Mdm2 MdmX PPI)
COc1cc2nc(NCC3CCCO3)n3nc(-c4cccnc4)nc3c2cc1OC (stereo not drawn)	Peg3 promoter 55
O=C(NC(c1ccc(-c2ccccc2)cc1)c1cnccn1)C1CCN(Cc2ccc(Oc3ccccc3)cc2)CC1 (stereo not drawn)	Peg3 promoter 55.8 (no result: Mdm2 MdmX PPI)
CCC(CO)Oc1cc(NCc2ccccc2)c2ncn(C(C)C)c2c1 (stereo not drawn)	none
COc1ccc2[nH]c3c(c2c1)CCNC3c1ccc([N+](=O)[O-])o1 (stereo not drawn)	none
Cc1cc(C)n(-c2nc(NC(C)(C)C)nc(NC(C)(C)C)n2)n1	none
C#CCOCCOCCOCCNc1nc(N2CCN(C(=O)CCCCCCCCCCNC(=O)[C@H](CO)n3cc(CCCSC)nn3)CC2)nc(N2CCN(C(=O)CCCCCCCCCCNC(=O)[C@H](CCCN=C(N)N)n3cc(C[C@@H](C)CC)nn3)CC2)n1	ABHD5 PLIN5 PPI 70
CCc1ccc(OCc2n[nH]c(=S)n2C(C)CCCC(C)C)cc1 (stereo not drawn)	Peg3 promoter 111
COC(=O)c1nn(-c2ccc(OC)cc2)c(=O)cc1O	none
O=C1CC2(CCN(C(=O)C(=O)c3c[nH]c4ccccc34)CC2)Oc2ccccc21	KKLEB cytotox -100, CF NFkB block 84
CN1CCN(C(=O)CCN2C(=O)/C(=C\c3ccccc3F)SC2=S)CC1	CF NFkB block 55
O=C(CCCN1C(=O)/C(=C/c2ccccc2Cl)SC1=S)NNC(=O)c1ccccc1	HIF-2a block 90.3
COc1ccccc1-c1cc(NC=O)c2ncc(-c3cccc(C(F)(F)F)c3)n2c1	none (no result: Mdm2 MdmX PPI)
Cc1csc(NC(=O)c2cc3c(s2)CCCCC3)n1	KKLEB cytotox -63, Peg3 promoter 58
CC(C)Oc1ccc(C(=O)Nc2nnc(SCC(=O)N3CCOCC3)s2)cc1	KKLEB cytotox -74, HIF-2a block 48
CC[C@@H]1C/C=C\Cc2ccccc2[C@@H](C(=O)C[C@@H](O)CC(C)=O)OC1=O	none
Cc1cccc2c1N(C)C(=O)C2=O	none
O=C1NC[C@H](CCCCN2C[C@H](Cc3ccccc3)N(CCC3CCCCC3)C(=O)C2=O)N(CC2CCCCC2)C1=O	none (no result: KKLEB cytotox, Peg3 promoter, Mdm2 MdmX PPI, CF NFkB block)
Cc1ccn2c(NC3CCCCC3)c(-c3cccc(-c4cccc(Cl)c4)c3)nc2c1	Peg3 promoter 56
COc1ccc(CC(N)c2csc(NC(=O)c3cc(C(C)(C)C)oc3C)n2)cc1 (stereo not drawn)	Peg3 promoter 99 (no result: Mdm2 MdmX PPI)
C#CCOCCOCCOCCNc1nc(N2CCN(C(=O)CCCCCCCCCCNC(=O)Cn3cc(C[C@@H](C)O)nn3)CC2)nc(N2CCN(C(=O)CCCCCCCCCCNC(=O)[C@@H](CCC(=O)O)n3cc(CCCCCN)nn3)CC2)n1	none
Cc1ccc(CNC(=O)c2oc3ccc(S(=O)(=O)N4CCC5(CC4)OCCO5)cc3c2C)cc1	Peg3 promoter 51.1
C=CC(=O)Nc1cccc(N(C)c2ccnc(Nc3ccc(N4CCN(C)CC4)cc3)n2)c1	CF NFkB block 61.0 (no result: Mdm2 MdmX PPI)
O=[N+]([O-])c1cccc(SSc2cccc([N+](=O)[O-])c2)c1	ABHD5 PLIN5 PPI 36 (no result: Mdm2 MdmX PPI)
C=CCN1C(=O)/C(=C/c2ccc(OC(C)=O)c(OCC)c2[N+](=O)[O-])SC1=S	CF NFkB block 54.1 (no result: Mdm2 MdmX PPI)
O=C(NCCC(=O)N1CCN(Cc2c(F)cccc2Cl)CC1)c1ccc(Cl)cc1	none
COc1ccc(-n2c(=S)[nH]c3cc(C(=O)Nc4ccc(OC)c(OC)c4)ccc3c2=O)cc1	KKLEB cytotox -70 (no result: Mdm2 MdmX PPI)
Cc1ccc(C(C)C)c(OCc2ccc(C(=O)N/N=C/c3ccc(O)cc3O)cc2)c1	HIF-2a block 71.5 (no result: Mdm2 MdmX PPI)
COc1cccc2c1C(=O)c1c(O)c3c(c(O)c1C2=O)CC(O)(C(C)=O)CC3OC1CC(N(C)C)C(O)C(C)O1 (stereo not drawn)	Peg3 promoter 98, CF NFkB block 77 (no result: Mdm2 MdmX PPI)
CC(=O)Nc1ccc(C2=NNC(=Nc3cccc(S(=O)(=O)N(C)C)c3)SC2)cc1	ABHD5 PLIN5 PPI 58
CC(=O)C1=CCC(c2ccccc2)N(S(=O)(=O)c2ccccc2C)C1 (stereo not drawn)	none (no result: Mdm2 MdmX PPI)
O=C(NCCCNC(=O)c1ccco1)c1ccc(Cl)c(Cl)c1	Peg3 promoter 53
COc1cc2sc3ccc(-c4ccc(CN5CCOCC5)cc4)cc3c(=O)c2cc1OC	Peg3 promoter 99.2
CCOc1ccc2nc(SC3CC(=O)N(c4ccc(C)cc4)C3=O)sc2c1 (stereo not drawn)	Peg3 promoter 88.8
CCOc1ccc(NC(=O)CC2C(=O)N(C)C(=S)N2CCCc2ccccc2)cc1 (stereo not drawn)	none
NC(N)=N/N=C(\N=Nc1ccccc1)c1ccc(Cl)cc1	Peg3 promoter 90 (no result: Mdm2 MdmX PPI)
O=C(Nc1ccccc1)Nc1ccccc1Br	none
COc1ccc(/C=C2\Cc3ccccc3C2=O)cc1OC	none (no result: Mdm2 MdmX PPI)

Source: PubChem (several laboratories)
